Test system: Vero E6 infected with SARS-CoV-2
Assay: inhibition of SARS-CoV-2 cytopathic effect; higher = more antiviral protection, active = above 15
Details: 48 h

Measured: inhibition of SARS-CoV-2 cytopathic effect

O=C(O)c1ccccc1Nc1cccc(C(F)(F)F)c1 [flufenamic-acid]
inactive: 1 nM -1.93% | 8.33 nM 0.57% | 100 nM -0.92% | 833.33 nM 0.82% | 10000 nM 0.1%

C[C@H](NCc1ccc(OCc2cccc(F)c2)cc1)C(N)=O [safinamide]
inactive: 1 nM 4.62% | 8.33 nM 5.34% | 100 nM 2.52% | 833.33 nM 0.07% | 10000 nM -0.48%

N[C@@H](C(=O)N[C@@H]1C(=O)N2C(C(=O)O)=C(Cl)CS[C@H]12)c1ccccc1 [cefaclor]
inactive: 1 nM -2.43% | 8.33 nM -5.19% | 100 nM 1.55% | 833.33 nM -1.09% | 10000 nM 5.72%

Cc1ccc(C(=O)Nc2ccc(CN3CCN(C)CC3)c(C(F)(F)F)c2)cc1C#Cc1cnc2cccnn12 [ponatinib]
inactive: 1 nM 0.65% | 8.33 nM 1.8% | 100 nM 5.2% | 833.33 nM 1.27% | 10000 nM -10.9%

CC(C)Cc1ccc(C(C)C(=O)NO)cc1 (stereo not given) [ibuproxam]
inactive: 1 nM 1.38% | 8.33 nM 1.54% | 100 nM 0.99% | 833.33 nM 2.87% | 10000 nM 1.73%

CCCCCCCCCCC(C)(C)C(=O)Nc1c(OC)cc(OC)cc1OC
inactive: 1 nM 0.52% | 8.33 nM 6.1% | 100 nM 5.14% | 833.33 nM 0.51% | 10000 nM 0.93%

N=C(N)NC(=O)c1nc(Cl)c(N)nc1N [amiloride]
inactive: 1 nM 3.13% | 8.33 nM 3.86% | 100 nM 2.25% | 833.33 nM 3.19% | 10000 nM 3.14%

CCCCc1ccc(NS(=O)(=O)c2ccc(F)cc2)cc1
inactive: 1 nM -1.42% | 8.33 nM -2.12% | 100 nM -1.58% | 833.33 nM -3.93% | 10000 nM -1.95%

CCCCCCC[N+](CC)(CC)CCCCc1ccc(Cl)cc1 [clofilium]
inactive: 1 nM 2.85% | 8.33 nM 1.44% | 100 nM 1.58% | 833.33 nM 1.2% | 10000 nM 3.38%

COC(=O)Nc1nc2cc(Sc3ccccc3)ccc2[nH]1 [fenbendazole]
inactive: 1 nM 0.07% | 8.33 nM -1.31% | 100 nM 0.21% | 833.33 nM 0.61% | 10000 nM -0.61%

CC1(C)C(=O)N(CCN2CCC(C(=O)c3ccc(F)cc3)CC2)c2ccccc21
inactive: 1 nM -2.5% | 8.33 nM 0.34% | 100 nM -1.18% | 833.33 nM -0.38% | 10000 nM 0.46%

CC/C=C\C/C=C\C/C=C\C/C=C\C/C=C\C/C=C\CCC(=O)OCC [doconexent-ethyl-ester]
inactive: 1 nM -1.67% | 8.33 nM 0.01% | 100 nM 0.45% | 833.33 nM 0.72% | 10000 nM 0.36%

O=C[C@H](F)[C@@H](O)[C@@H](O)[C@H](O)CO [2-fluoro-2-deoxy-D-galactose]
inactive: 1 nM 1.5% | 8.33 nM 1.13% | 100 nM 1.44% | 833.33 nM 1.15% | 10000 nM 0.92%

Brc1c(Br)c(Br)c2[nH]nnc2c1Br [4,5,6,7-tetrabromobenzotriazole]
inactive: 1 nM 1.42% | 8.33 nM 3.75% | 100 nM -0.07% | 833.33 nM 1.63% | 10000 nM 3.61%

O[C@H]([C@H](O)[C@@H]1CO1)[C@H]1CO1 [dianhydrogalactitol]
inactive: 1 nM -0.61% | 8.33 nM -1.52% | 100 nM -3.41% | 833.33 nM 0.41% | 10000 nM 2.5%

O=C(O)c1c2ccccc2cc2ccccc12 [9-anthracenecarboxylic-acid]
inactive: 1 nM -4.6% | 8.33 nM 2.11% | 100 nM 0.63% | 833.33 nM 1.03% | 10000 nM -2.02%

Cc1cc(CC(C)CC(C)(C)C)n(O)c(=O)c1 (stereo not given) [piroctone-olamine]
inactive: 1 nM -1.12% | 8.33 nM 3.7% | 100 nM 3.23% | 833.33 nM 1.26% | 10000 nM -1.5%

CCCCOc1cc(C(=O)NCCN(CC)CC)c2ccccc2n1 [cinchocaine]
inactive: 1 nM -2.14% | 8.33 nM -0.71% | 100 nM 1.11% | 833.33 nM 3.8% | 10000 nM 0.77%

COc1ccsc1CNCC[C@@]1(c2ccccn2)CCOC2(CCCC2)C1
inactive: 1 nM -2.56% | 8.33 nM 3.9% | 100 nM 0.92% | 833.33 nM 1.29% | 10000 nM -0.28%

Source: the supplement of paper PMC13380429
